For 98 compounds, viability results are on record in PubChem BioAssay AID598 (SRMLSC, 2007).

The structures appear in SMILES notation. Screen size: about 85,000 compounds; about 5,100 (6%) were called active. The sample as a whole holds a higher share of actives than the screen did. Unmarked numbers belong to inactive results.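 The calls were made as follows: active = viability at or below 40%; inactive = viability above 40%.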

This assay in a line: H69AR cell viability reduction – human, 86K library, primary screen (AID 598).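 Also: multidrug resistant small cell line overexpressing MRP-1 efflux transporter; 100% = mean luminescence of untreated control wells.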 As to conditions: H69AR lung tumor viability, ATP luminescence, 72 h; at 10 µM; active compounds read low.
As for `CC(C)(C)c1cc(=O)n2c(nc3ccccc32)[nH]1`, the viability (commonly a read-out of living cells in per cent, often relative to untreated cells) is 75.5%.

Consider `O=C(COC(=O)c1ccc2c(c1)OCCO2)NCc1ccccc1`, for which the viability was 92.1%.

With `CCN(CC)CCNC(=O)CCCCCn1c(=O)[nH]c2cc(C(=O)OC)ccc2c1=O`, the viability was 102%.

As for `COC(=O)Cn1c2ccc(C)cc2c2nc(C)sc21`, the viability is 98.6%.

With `O=C(N/N=C/c1ccc(O)cc1)/C(=C/c1ccc([N+](=O)[O-])cc1)NC(=O)c1ccccc1`, the viability is 88.2%.

Turning to `CCOC(=O)C1CCN(C(=O)Nc2ccc(Cl)cc2)CC1`, the viability was 101%.

Turning to `Cc1cccc(N2CCN(C(=O)c3cnn4c(C(F)F)cc(-c5ccccc5)nc34)CC2)c1C`, the viability is 28.9% (active).

For the compound `COC(=O)c1sc(NC(=O)c2ccc(OC)cc2OC)nc1C`, the viability was 69.8%.

Take `Cc1cccc(OCCCC(=O)Nc2ccc(S(=O)(=O)N3CCCC3)cc2)c1`: the viability is 89.2%.

Consider `CCn1c(=O)cc(OCC(=O)NCCCN2CCN(c3cccc(Cl)c3)CC2)c2ccccc21`, for which the viability is 43.8%.

Take `CC(C)Cc1nc(N2CCOCC2)c(C#N)c2c1CCC2`: the viability was 89.6%.

Turning to `Fc1ccccc1/C=C1\CCCC2=C1Nc1ncnn1C2c1ccccc1F` (stereo not drawn), the viability is 1.53% (active).

In the case of `COc1ccc2oc(C)c(NC(C)=O)c2c1`, the viability was 97.4%.

For the compound `O=C(Nc1ccc2oc(-c3ccc4ccccc4c3)nc2c1)c1cccs1`, the viability was 2.65% (active).

`c1ccc2c(NCC3CCCO3)nc(-c3ccncc3)nc2c1` (stereo not drawn): the viability is 35.5% (active).

On to `O=C1Nc2c(Br)cc(Br)cc2C1(O)N1CCOCC1` (stereo not drawn), for which the viability was 31.2% (active).

Consider `O=C(OC1CCCCC1=O)c1cccc(S(=O)(=O)NCc2ccccc2)c1` (stereo not drawn), for which the viability was 68.2%.

Regarding `O=C1C2C3C=CC(C4CC34)C2C(=O)N1/N=C/c1ccc(-c2ccccc2[N+](=O)[O-])o1` (stereo not drawn), the viability was 86.5%.

Regarding `COC(=O)c1ccc(NC(=O)C23CC4CC(C2)CC(n2cnc(Cl)n2)(C4)C3)cc1`, the viability is 72.7%.

Consider `CC(C)Cn1cnc2c1c(=O)n(CC(O)c1ccccc1)c(=O)n2CC(C)C` (stereo not drawn), for which the viability is 28% (active).

For the compound `O=C(Nc1ncc2c(n1)CC(c1ccco1)CC2=O)c1ccc(Cl)cc1` (stereo not drawn), the viability was 80.7%.

On to `Cc1ccc(-n2c(SCC(=O)NCc3ccc4c(c3)OCO4)nnc2-c2cccnc2)c(C)c1`, for which the viability was 35.1% (active).

On to `COc1cccc2c1OCC1COc3c(c(=O)n(C)c(=O)n3C)C21` (stereo not drawn), for which the viability was 94.9%.

Regarding `CCOC(=O)CSc1nnc(-c2ccncc2)o1`, the viability was 95.7%.

For the compound `CC1CCc2c(sc3nc4n(c(=O)c23)CCS4)C1` (stereo not drawn), the viability is 80.8%.

Turning to `CCOc1ccccc1NC(=O)C1CCCN(C(=O)Nc2ccccc2)C1` (stereo not drawn), the viability is 61.5%.

Consider `CCN1C(=O)/C(=C2/Sc3ccc(OC)cc3N2C)SC1=Nc1ccc(C)cc1`, for which the viability is 66.1%.

As to `CCOc1cccc(-n2nnnc2-c2ccc(OC)cc2)c1`, the viability is 15.2% (active).

For `COc1ccccc1Nc1nc(N)nc(CN(C)C2CCCCC2)n1`, the viability was 87.4%.

Regarding `C=CCO/N=C(\C)c1c(O)c(C)c(-c2ccccc2)n(-c2ccccc2)c1=O`, the viability was 96.7%.

Consider `CCCn1c(C)cc(C(=O)COC(=O)c2c(C)nn(-c3ccccc3)c2C)c1C`, for which the viability was 100%.

`Oc1c(CN2CCN(c3ccc(F)cc3)CC2)cc(Cl)c2cccnc12`: the viability was 5.07% (active).

On to `N#Cc1c(N)nc2c3c(sc(=N)c2c1N)NC(=O)CC3c1ccccc1Cl` (stereo not drawn), for which the viability is 113%.

On to `COc1ccc(C2CC(=O)n3c(nc4ccccc43)S2)cc1OC` (stereo not drawn), for which the viability was 115%.

On to `Cc1ccc(C2(C(F)(F)F)N=C3Sc4cc(C)cc(C)c4N3C(=O)N2)cc1` (stereo not drawn), for which the viability was 101%.

`CCOC(=O)CSc1nc2ccc(C)cc2[nH]1`: the viability was 89.4%.

With `Cc1c(NC(=O)c2coc(=O)c(Br)c2)c(=O)n(-c2ccccc2)n1C`, the viability was 2.66% (active).

For `COC(=O)c1nc2ccccc2s1`, the viability was 86.8%.

In the case of `CCOc1ccc(NC(=O)CN2CCN(CC(=O)Nc3ccc(OC)cc3)CC2)cc1`, the viability is 56.5%.

Take `COc1ccc(CC(=O)Nc2ccc(-c3nnc(-c4ccccc4)o3)cc2)cc1`: the viability was 58.1%.

In the case of `CCOC(=O)C1=C(CN2CCc3ccccc32)NC(=O)NC1c1cccc([N+](=O)[O-])c1` (stereo not drawn), the viability is 16.4% (active).

For the compound `C=CCn1c(SCc2c(C(=O)OC)sc(N)c2C(=O)OC)nnc1-c1ccc(Cl)cc1`, the viability was 45.2%.

For `CCC(=O)NC(Nc1nc2ccc(C)cc2s1)(C(=O)OC)C(F)(F)F` (stereo not drawn), the viability is 82.5%.

Regarding `CCOC(=O)C1=C(C)N=c2s/c(=C\C(=O)OC)c(=O)n2C1c1ccc(OC)cc1` (stereo not drawn), the viability was 10.6% (active).

As for `O=C(Nc1ccc(Cl)cn1)Nc1cccs1`, the viability is 98.4%.

Take `N#CCSc1nc2c(c(=O)n1Cc1ccccc1)C1(CCCC1)Cc1ccccc1-2`: the viability is 80.7%.

`COc1ccc(N2CCN(CCNC(=O)CCN3C(=O)COc4ccccc43)CC2)cc1`: the viability was 86.1%.

As for `Cc1c(NC(=O)CSc2cccc3cccnc23)c(=O)n(-c2ccccc2)n1C`, the viability is 0.71% (active).

Turning to `Cc1cccc(N2CCN(C(c3ccc(N(C)C)cc3)c3nnnn3C(C)(C)C)CC2)c1C` (stereo not drawn), the viability was 83.3%.

With `Clc1ccc(C2=CSC3=Nc4cccc5cccc(c45)N23)cc1`, the viability was 27.7% (active).

Regarding `O=C1Nc2ccccc2C12Nc1ccccc1S2` (stereo not drawn), the viability is 85.7%.

Regarding `CCOC(=O)c1cnc(SCC(=O)NCc2ccco2)nc1N`, the viability is 91.3%.

On to `CC1=CC(C)(C)Nc2ccc(OC(=O)C(Cc3ccccc3)N3C(=O)C4CCCCC4C3=O)cc21` (stereo not drawn), for which the viability is 80.3%.

On to `COC(=O)c1sc(=S)n(-c2ccc(Cl)cc2)c1C`, for which the viability is 90%.

For `COCCNc1nc(-n2nc(C)cc2C)nc2sc3c(c12)CCCC3`, the viability was 6.95% (active).

`COc1ccc(N2CCN(Cc3ccc(Br)s3)CC2)cc1`: the viability was 65.6%.

As to `CCOC(=O)c1c(NC(=O)CSc2nnc(CNc3ccc(C)cc3C)o2)sc(C)c1C`, the viability was 92.8%.

Take `Cc1ccc(S(=O)(=O)NCC(C)NS(C)(=O)=O)cc1` (stereo not drawn): the viability was 95.2%.

`C=CCn1c(N)c(S(=O)(=O)c2cccs2)c2nc3ccccc3nc21`: the viability was 76.4%.

With `O=C(Cn1cnc2c(cnn2-c2ccc(F)cc2)c1=O)NCCc1ccccc1`, the viability is 99.4%.

Consider `N#CCSc1nc2ccccc2c(=O)n1-c1ccccc1`, for which the viability is 77%.

As to `CCn1cc(C(=O)NC2CCCCCC2)c(=O)c2cc(S(=O)(=O)N3CCCCC3)ccc21`, the viability was 30.1% (active).

As for `CC(C)c1nc2oc3c(N4CCN(C)CC4)ncnc3c2c2c1CCC2`, the viability is 33.7% (active).

For `COCCCn1c2nc3ccccc3nc2c2c(=O)n(Cc3ccc(Cl)cc3)c(C)nc21`, the viability was 64.8%.

Take `CN(C)c1ccnc2sc3c(=O)n(-c4ccc(Cl)cc4)cnc3c12`: the viability is 80.8%.

Consider `Cc1cc(C)nc(N2CCN(c3ncnc4c3oc3ccccc34)CC2)n1`, for which the viability was 103%.

For `Cc1nc2ccc(C(=O)N3CCN(c4ccccc4)CC3)cc2s1`, the viability was 91.5%.

Regarding `COc1cccc(NC(=O)Cc2ccc(C)cc2)c1`, the viability is 97.9%.

In the case of `COc1ccc(CC(=O)Nc2ccc(-c3nnc(-c4ccc(C)cc4)o3)cc2)cc1`, the viability is 2.28% (active).

On to `Cc1cc(C)n(-c2nc(SCC(=O)N3CCCC3)c3c4c(sc3n2)CCCC4)n1`, for which the viability was 57.6%.

Turning to `COc1cc(C(=O)Nc2nccs2)cc(OC)c1OC`, the viability is 84.2%.

On to `Cc1cccc(-c2nc3c(c(SCC(=O)N4CCOCC4)n2)CCCC3)c1`, for which the viability is 70.3%.

On to `Cc1ccc(OCC(=O)N2CCN(C(=O)c3cccnc3)CC2)cc1`, for which the viability was 86.2%.

On to `CCC(CC)C(=O)N1CC(=O)Nc2ccc(Br)cc2C1c1ccccc1` (stereo not drawn), for which the viability is 87%.

Take `O=C(Nc1ccccc1)c1ccc2c(c1)OCO2`: the viability is 82.3%.

For the compound `Cc1cc(NC(=O)Nc2ccccc2)n(-c2ccccc2)n1`, the viability is 92.7%.

Consider `Cc1ccc(SCC(=O)c2cc(C)c(OC(=S)N(C)C)c(C)c2)cc1`, for which the viability is 64.6%.

As to `CCOC(=O)C1=C(O)CSC1=Nc1cccc(Cl)c1`, the viability was 91.2%.

Regarding `COc1ccccc1-c1nc(C#N)c(N2CCC(C(N)=O)CC2)o1`, the viability was 95.8%.

On to `Cc1cccc(NC(=O)CN2CCCN(S(=O)(=O)c3ccc(Br)s3)CC2)c1`, for which the viability was 35.9% (active).

On to `CCOc1ccc(S(=O)(=O)NCCSc2ccccc2)cc1`, for which the viability was 105%.

Regarding `Cn1c(=O)c2c(ncn2CC(=O)N2CCN(c3ccccc3)CC2)n(C)c1=O`, the viability was 105%.

On to `CC(=O)Nc1ccc(NC(=O)CSCc2cnn(-c3ccccc3)c2-n2cccc2)cc1`, for which the viability was 87.6%.

In the case of `CCOC(=O)c1nc(-c2ccc3c(c2)OCO3)[nH]c1C`, the viability is 36% (active).

`O=C(c1cc2sccc2n1Cc1ccc(F)cc1)N1CCc2ccccc21`: the viability is 76%.

Consider `Cc1ccc(CN(N=Nc2nonc2N)c2nonc2N)c(C)c1`, for which the viability is 79.6%.

As for `CCN1CCc2c(C#N)c(NCc3ccccc3)nc(NCCO)c2C1`, the viability was 62.2%.

Consider `FC(F)(F)c1cnc(Oc2ccccc2-c2nnc(-c3ccc(Cl)cc3)o2)c(Cl)c1`, for which the viability is 92.2%.

In the case of `CCOC(=O)C1CSC(CC(=O)Nc2ccc(OCC)cc2)C(=O)N1` (stereo not drawn), the viability was 86.6%.

For the compound `CCCc1[nH]nc2c1C(c1ccc(Br)s1)C(C#N)=C(N)O2` (stereo not drawn), the viability is 1.42% (active).

In the case of `CCOc1ccc(Nc2oc(Cc3ccccc3)nc2C#N)cc1`, the viability was 78%.

In the case of `CCCn1c(C(O)c2cc(OC)ccc2OC)nc2ccccc21` (stereo not drawn), the viability was 95.3%.

`CCCCCCOc1ccc(OC(=O)c2cccnc2)cc1`: the viability was 99.5%.

For the compound `Cc1ccc(S(=O)(=O)N2CCC(C(=O)NCC3CCCO3)CC2)cc1` (stereo not drawn), the viability was 105%.

With `COc1ccccc1CNS(=O)(=O)c1ccc(C)cc1`, the viability is 86.8%.

As to `CCS(=O)(=O)Nc1ccc(C2=NN(S(=O)(=O)c3ccc(F)cc3)C(c3ccco3)C2)cc1` (stereo not drawn), the viability was 81.9%.

Regarding `CCOC(=O)c1ccc(-n2c(C)nc3c(cnn3-c3ccccc3C)c2=O)cc1`, the viability is 96.7%.

As for `Cc1ccccc1OCCC(=O)Nc1c(C)n(C)n(-c2ccccc2)c1=O`, the viability is 91%.
